The supplement of paper PMC11417369
± gives the standard deviation of the averaged measurements. Whole data set: some 25,000 sequences, median “ln(normalized median fluorescence intensity)” near 8.6, cut for the highest 2% near 10. Only a selection was taken, and the highest values are over-represented in it overall.

system: PfAP2-EXP AP2 domain (GST-tagged); assay: gcPBM binding intensity (ln(normalized median fluorescence intensity)); higher = stronger DNA binding
Summary of the method: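 The binding buffer was 1× PBS containing 1% milk, 0.2 mg/ml BSA, 0.5% salmon testes DNA and 0.03% Triton X-100. In it, GST-tagged P. falciparum DNA-binding domains expressed in E. coli were applied for 1 h to an Agilent 4 × 180k array of primer-extended double-stranded 36-bp intergenic genomic probes plus negative controls. Binding intensity, read with Alexa488 anti-GST antibody and a 488 nm scan, is the highest Masliner-normalised natural-log median intensity across replicate spots of either probe orientation.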

Row | Sequence | gcPBM binding intensity (ln)
1 | TATTAATTATAAGATGCATGTGCAAAAATATGTTCC [TGCATGCA_site51] | 9.01 ± 0.36
2 | TATTTAATTACATGAACACACATTATGTATTTTTAA [CACACA_site2962] | 8.3 ± 0.3
3 | AAAAATATTATAAGCACACATATATATATATATATA [CACACA_site2458] | 10.3 ± 0.28
4 | AAGAAATAAATACATACACACATATATAAATAAATA [CACACA_site7559] | 8.68 ± 0.18
5 | TAGAAATAAGAAAAATGTACATATAATATTGAAAGT [XGTACX_site3043] | 9.17 ± 0.35
6 | AAGAAATAAATACATACACACATATATATATATATA [CACACA_site3362] | 10 ± 0.34
7 | AAAAAAAAATTAAAATGTACACATAAAAAAAAAAAA [XGTACX_site794] | 8.64 ± 0.42
8 | AAGTATTTTTTTACATGTACATATATATATATATAT [XGTACX_site5065] | 10.2 ± 0.26
9 | ATAATCATAAAATAAACACACATATATAAATATATT [CACACA_site276] | 8.27 ± 0.47
10 | ATTAGCTACAAACAAAGGCTACCTATAGCAAGAGGG [GTGCAC_negctrl_site33] | 8.84 ± 0.39
11 | GTAAGTTGTGCATTCACACACATATAAATATAAATA [CACACA_site7536] | 8.66 ± 0.24
12 | GGCATACACGAACACACACACACACGCACATATATA [CACACA_site6426] | 8.96 ± 0.52
13 | GCAAATATGTTGATATGTACATATATATATATATAT [XGTACX_site445] | 10.2 ± 0.45
14 | AACCATTATTTCTCTACACACATTTATGTCATTTAC [CACACA_site1499] | 8.86 ± 0.56
15 | ATATAATTAAAATGCTCACACACATAAAAAAAAATT [CACACA_site2148] | 8.43 ± 0.55
16 | ATACATACATACATACGTACATATGTATATATATAT [XGTACX_site8498] | 9.7 ± 0.19
17 | TTAAAAAGAAAGTTCACACACATATATATGACGGAA [CACACA_site2602] | 8.93 ± 0.45
18 | ACATATTATATATGTGTGCACATATATATATATTTA [GTGCAC_site9591] | 8.47 ± 0.13
19 | GTTAATATACTTAATACACACACGAATATATATAAA [CACACA_site1181] | 8.69 ± 0.35
20 | CCTTGATATATATAAAGTACATATATATATATATAT [XGTACX_site4325] | 10.2 ± 0.24
21 | TATTCCCCCAAACACACACACACACCCACATACCAC [CACACA_site2304] | 9.33 ± 0.23
22 | ATATAAAAATTAAAATGTACATATCTTATTATAATA [XGTACX_site983] | 8.32 ± 0.34
23 | ATAATAAAAAAAATTAGTACATATATAAATATAAAT [XGTACX_site1937] | 8.3 ± 0.33

Row | Sequence | gcPBM binding intensity (ln)
24 | CATATAAATAAACACACACACACATATATATATATA [CACACA_site5309] | 10.2 ± 0.29
25 | ACACATAAATGAATAAATAAATAAATATAAATATAA [CACACA_negctrl_site1784] | 8.36 ± 0.29
26 | AAATCGAACAAATTATGTACTAAAAAAAAAATTTAT [XGTACX_site6399] | 8.39 ± 0.4
27 | AACTTATTAAGCCCTCCACATTTCTCTACTACAACT [CACACA_negctrl_site1552] | 8.61 ± 0.43
28 | TAAAAAAAAATAAAAAGTACATATATATATATATAT [XGTACX_site1155] | 10.3 ± 0.46
29 | TAGCTCGTTCGGAGCACACACATATATATATATATA [CACACA_site1948] | 10.3 ± 0.28
30 | TACATACACGGACACACACACATATATATATATATA [CACACA_site5883] | 10.2 ± 0.36
31 | ACTATAAATATATACACATGCGCACACACAAGTGGG [TGCATGCA_site432] | 8.77 ± 0.39
32 | CATATAAAAGGACACACACACACATATATATATATA [CACACA_site4674] | 10 ± 0.43
33 | ATAAAAAAATATAAATGTACATATATATATATATAT [XGTACX_site5620] | 10.2 ± 0.2
34 | ATATTATATATATACACACACACATGCATGCACCTA [CACACA_site106] | 10.07 ± 0.099
35 | TTTTTAAAACATATCACACATATATATATATATATA [CACACA_site5991] | 10.3 ± 0.41
36 | TTTATAATAAAATTTTTACACACTTTAAAAAAAAAA [CACACA_site8070] | 8.07 ± 0.37
37 | ATTATTGTTTATTGATTTTTGTTAAAATAGGAAATT [GTGCAC_negctrl_site181] | 8.37 ± 0.4
38 | TTTTTATGAAAATAAACACACGATTTATTATATATA [CACACA_site1311] | 8.27 ± 0.34
39 | CAATATAAAATAAAATGTACTTGTAGTAAAGGGATA [XGTACX_site1452] | 8.79 ± 0.35
40 | TATTAAAATTAAAAAAAAAAAAAAAAGCAATAAAAA [XGTACX_negctrl_site426] | 8.33 ± 0.71
41 | AACTTATTTAAATTCACACATATATAAAATACTTAT [CACACA_site4394] | 8.38 ± 0.42
42 | AAAGATACTTTCCTCAAACACACAAAACTATACAAC [CACACA_site1475] | 8.79 ± 0.45
43 | TATATATAAATATTCAGTACATAGTGCTATTAAGTG [XGTACX_site1979] | 8.605 ± 0.064
44 | AAAAAAAAAACACACACATGCACATCATATTATATA [TGCATGCA_site133] | 8.72 ± 0.54
45 | ATAATAATAGTAATATGTACATATATATATATATAT [XGTACX_site7437] | 10.2 ± 0.53
